Results from PubChem BioAssay AID651739 (Broad Institute, 2012).
Among all 5,600 compounds or so, about 4,100 (73%) were called active. Another 4% or so got no clear call; they are omitted.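 How the source made its calls: active means mean replicate inhibition above about 95% and at least 55% of replicates individually reaching it (limit read from the data); inconclusive means only one of the two criteria is met; inactive means neither criterion is met.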 So high a share suggests a set chosen from earlier hits. These entries were drawn from the full list.

Assay: T. cruzi intracellular proliferation inhibitors, confirmation, cell-based, NIH3T3 host, beta-gal parasite, luminescence, cherry-pick (AID 651739)
Details: T. cruzi beta-gal in NIH3T3, GalScreen luminescence, 90 h; at 8.35 µM; stronger effect = higher value

inhibition, active:
C[C@@H]1CN([C@@H](C)CO)C(=O)c2cc(NC(=O)Nc3cccc4ccccc34)ccc2O[C@H]1CN(C)Cc1ccc(Oc2ccccc2)cc1 103%
C[C@@H]1CCCCO[C@@H](CN(C)Cc2ccc(C(F)(F)F)cc2)[C@@H](C)CN([C@H](C)CO)C(=O)c2cc(NC(=O)Nc3ccccc3)ccc2O1 105%
C[C@@H]1CCCCO[C@H](CN(C)C(=O)NC2CCCCC2)[C@H](C)CN([C@H](C)CO)C(=O)c2cc(NC(=O)Nc3ccc(F)cc3)ccc2O1 97.3%
O=C(Nc1cc(Cl)cc(Cl)c1)N[C@H]1CC[C@@H](CCNS(=O)(=O)c2cccc(F)c2)O[C@H]1CO 113%
O=C(C1CCC1)N1CCCCN2[C@H](CO)[C@H](c3ccc(-c4ccncc4)cc3)[C@@H]2C1 103%
CCC(=O)N1CC[C@@H]2[C@@H](CO)N(C)c3ccc(-c4cccc(OC)c4)cc3[C@@H]21 99.1%
C[C@H](CO)N1C[C@H](C)[C@H](CN(C)Cc2ccc(C(F)(F)F)cc2)Oc2ccc(NS(=O)(=O)c3ccc(Cl)cc3)cc2C1=O 106%
C[C@H](CO)N1C[C@H](C)[C@@H](CN(C)S(=O)(=O)c2cccc(F)c2)OCc2ccccc2-c2c(n(C)c3ccccc23)C1=O 99.6%
CCC(=O)N1CC[C@@H]2[C@@H](CO)N(C)c3ccc(-c4ccc(F)cc4)cc3[C@@H]21 102%
Cc1cccc(-c2ccc([C@@H]3[C@H](CO)N4CCCCN(C(=O)c5ccc6c(c5)OCO6)C[C@@H]34)cc2)c1 105%
COc1ccccc1NC(=O)N1CCCCN2[C@H](C1)[C@H](c1ccc(-c3ccccc3)cc1)[C@@H]2CO 109%
C[C@H]1CCCCO[C@H](CN(C)Cc2ccccc2)[C@@H](C)CN([C@@H](C)CO)C(=O)c2cc(NC(=O)c3ccccc3)ccc2O1 113%
O=S(=O)(c1ccc(F)cc1)N1CCCCN2[C@H](C1)[C@H](c1ccc(C3=CCCCC3)cc1)[C@@H]2CO 106%
N#Cc1ccc(-c2ccc3c(c2)[C@@H]2[C@@H](CCN2C(=O)Cc2ccncc2)[C@@H](CO)N3)cc1 112%
Cc1ccc(S(=O)(=O)N(C)C[C@@H]2Oc3c(NC(=O)c4nc5ccccc5s4)cccc3C(=O)N([C@H](C)CO)C[C@@H]2C)cc1 95.2%
C[C@H]1CN([C@@H](C)CO)S(=O)(=O)c2ccc(C3=CCCC3)cc2O[C@@H]1CN(C)Cc1ccccc1 96.5%
C[C@@H]1CN([C@H](C)CO)S(=O)(=O)c2ccc(C3=CCCC3)cc2O[C@H]1CN(C)Cc1ccccc1F 99.3%
O=S(=O)(c1ccccc1)N1CC[C@@H]2[C@H]1c1cc(C#Cc3cccc(F)c3)ccc1N[C@@H]2CO 97.6%
C[C@@H]1CN([C@@H](C)CO)C(=O)c2cc(NC(=O)Cc3ccccc3)ccc2O[C@@H]1CN(C)Cc1ccc(Oc2ccccc2)cc1 99.9%
C[C@@H]1CN([C@@H](C)CO)S(=O)(=O)c2ccc(-c3cccc(F)c3)cc2O[C@@H]1CN(C)S(=O)(=O)c1ccccc1 104%
C[C@@H]1CN([C@@H](C)CO)C(=O)c2cc(C#Cc3ccccc3)cnc2O[C@H]1CN(C)C(=O)c1ccccn1 101%
Cc1ccc(S(=O)(=O)N(C)C[C@H]2OCCCC[C@H](C)Oc3ccc(NC(=O)Cc4ccccc4)cc3C(=O)N([C@@H](C)CO)C[C@@H]2C)cc1 110%
COCCNC[C@@H]1[C@H](c2ccccc2)[C@H](CO)N1c1nc(C)c(C)s1 95.7%
CCS(=O)(=O)N1CCCCN2[C@@H](CO)[C@@H](c3ccc(-c4ccccc4)cc3)[C@@H]2C1 102%
C[C@@H]1CN([C@@H](C)CO)S(=O)(=O)c2ccc(C#CCN(C)C)cc2O[C@H]1CN(C)C(=O)C1CC1 110%
C[C@H](CO)N1C[C@H](C)[C@@H](CN(C)Cc2ccc(C(=O)Nc3ccccc3N)cc2)Oc2c(NC(=O)c3ccc(-c4nccs4)cc3)cccc2C1=O 99.3%
C[C@H](CO)N1C[C@H](C)[C@@H](CN(C)S(=O)(=O)c2ccccc2)Oc2ncc(C#Cc3ccccc3F)cc2C1=O 111%
C[C@H](CO)N1C[C@H](C)[C@@H](CN(C)Cc2ccncc2)Oc2cc(Br)ccc2S1(=O)=O 95.7%
CCCN(C)C[C@@H]1Oc2cc(C#Cc3ccc(F)cc3)ccc2S(=O)(=O)N([C@H](C)CO)C[C@H]1C 108%
OC[C@@H]1[C@H](c2ccc(C#Cc3ccccc3)cc2)[C@@H]2CN(Cc3cncnc3)CCCCN12 104%
CC(C)C#Cc1ccc2c(c1)O[C@H](CN(C)Cc1ccccc1)[C@H](C)CN([C@@H](C)CO)S2(=O)=O 105%
COc1ccc(NC(=O)N(C)C[C@@H]2OCCCC[C@@H](C)Oc3ccc(NS(=O)(=O)c4ccc(Cl)cc4)cc3C(=O)N([C@H](C)CO)C[C@H]2C)cc1 104%

inhibition, inactive:
CC(C)CC#Cc1cnc2c(c1)C(=O)N([C@@H](C)CO)C[C@@H](C)[C@H](CN(C)C(=O)Cc1ccncc1)O2 76.3%
CCC(=O)N1CCCCN2[C@H](C1)[C@@H](c1ccc(-c3ccc(F)cc3)cc1)[C@@H]2CO 60.2%
C[C@@H]1CN([C@@H](C)CO)S(=O)(=O)c2ccc(C#Cc3ccc(F)cc3)cc2O[C@H]1CN(C)S(C)(=O)=O 85.8%
O=C(NCc1ccccn1)[C@@H]1[C@@H](CO)[C@@H]2Cn3c(ccc(/C=C/c4ccccc4)c3=O)[C@H]1N2CC1CC1 66.3%
C[C@@H]1CN([C@H](C)CO)C(=O)c2cc(NS(C)(=O)=O)ccc2O[C@@H](C)CCCCO[C@H]1CN(C)S(=O)(=O)c1cn(C)cn1 -9.98%
C[C@@H]1CN([C@@H](C)CO)C(=O)CCCn2cc(nn2)CO[C@@H]1CN(C)S(=O)(=O)c1ccccc1F -12.9%
O=C(NCC1CCCCC1)[C@H]1[C@H](CO)[C@H]2Cn3c(cccc3=O)[C@H]2N1C(=O)CC1CC1 43%
CC(=O)N(C)C[C@@H]1[C@@H](c2ccc(-c3ccccc3F)cc2)[C@@H](CO)N1C(C)=O 19.8%
O=C(Nc1ccccc1)N1CCCCN2[C@H](CO)[C@@H](c3ccc(C#Cc4ccccn4)cc3)[C@H]2C1 90%
